# Bioassay records from PubChem.
# TEAD-YAP inh: TEAD-YAP interaction inhibition; HEK-TIYL cells, TEAD-Gal4/YAP UAS-luciferase luminescence; inhibition, % at 9.12 µM; actives 1.4% (n = 640,000); AID 1259422; in the data active = inhibition above about 32%;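 note: 0% = median of test compound wells and 100% = reference inhibitor wells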
# MITF primary: human MITF inhibition, primary screen | inhibition, % at 2.6 µM | AID 1259374 | O75030 | actives 0.91% (n = 650,000) | AlphaScreen MITF homodimerization, bead proximity signal; in the data active = inhibition above about 50%;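 note: 0% = vehicle wells with protein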
# Target sequence (O75030 whole entry, looked up): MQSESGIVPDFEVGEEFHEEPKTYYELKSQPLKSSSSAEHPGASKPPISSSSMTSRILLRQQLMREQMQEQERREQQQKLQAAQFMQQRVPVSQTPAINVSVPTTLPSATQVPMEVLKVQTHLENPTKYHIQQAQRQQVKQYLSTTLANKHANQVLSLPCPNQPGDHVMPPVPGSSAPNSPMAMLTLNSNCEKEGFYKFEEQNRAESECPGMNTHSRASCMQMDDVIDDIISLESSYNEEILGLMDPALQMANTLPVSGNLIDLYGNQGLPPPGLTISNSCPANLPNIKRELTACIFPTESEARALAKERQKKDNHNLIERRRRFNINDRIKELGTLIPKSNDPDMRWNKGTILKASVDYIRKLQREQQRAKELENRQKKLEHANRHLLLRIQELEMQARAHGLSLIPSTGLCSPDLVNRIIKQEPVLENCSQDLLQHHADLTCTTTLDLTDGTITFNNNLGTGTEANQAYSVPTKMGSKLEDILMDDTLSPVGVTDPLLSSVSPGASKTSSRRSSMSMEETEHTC
# FBW7 activator: activators of human E3 ligase FBW7; Q969H0; AlphaScreen FBW7–phospho-cyclin E peptide binding, activator screen; normalized activity (activation), % at 26.1 µM; actives 0.13% (n = 650,000); in the data active = normalized activity above about 1.9%;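 note: purified mutant Fbw7 with reduced substrate affinity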
# GPR151 ag: activators of human GPR151; Q8TDV0; PathHunter beta-arrestin GPR151 cells, luminescence; activation, % at 11.2 µM; actives 1% (n = 650,000); in the data active = activation above about 4.9%;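 note: 0% = median of compound wells and 100% = cells with positive control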
# * = called active by the depositor. Only some compounds are listed: those with a hit (about 3.4% of all), similar ones and a draw of the others.
SMILES,TEAD-YAP inh,MITF primary,FBW7 activator,GPR151 ag
CC(=O)Nc1ccc(Nc2nc(Nc3nc4ccccc4n3C)nc3c2ncn3-c2ccsc2)cc1,43*,7,0,0
Fc1cccc(NC(=S)NCC2CCCO2)c1 (configuration not stated),2,12,0,2
O=C(CSc1nnnn1-c1ccccc1)c1ccc(OC(F)F)cc1,4,-2,0,0
Cc1cccc(NC(=O)C2CCN(c3ccc(-c4cccs4)nn3)CC2)n1,55*,19,0,-10
CCOC(=O)c1nn(-c2ccc(F)cc2)c(=O)c2c(NC(=O)C3CCCC3)scc12,2,10,0,2
CC1CCCN(C(=O)Cn2nc(Cc3cccnc3)c3ccccc3c2=O)C1 (configuration not stated),3,3,0,0
CC(=O)Nc1ccc(Nc2nc(Nc3ccccc3)nc3c2ncn3-c2ccsc2)cc1,36*,11,0,0
COc1ccc(C)cc1NC(=O)CC(C)S(=O)(=O)c1ccc2c(c1)SCC(=O)N2 (configuration not stated),8,8,1,-1
CN(Cc1ccccc1)S(=O)(=O)c1cc(C(=O)Nc2ccc(F)c(F)c2)ccc1F,44*,-6,0,4
COc1cc(S(=O)(=O)N(Cc2ccccc2F)C2CCCC2)ccc1-n1cnnn1,67*,-5,0,1
Cc1ccc(CN2CCc3nnc(C(C)NC(=O)CCc4ccccc4)n3CC2)s1 (configuration not stated),0,-1,1,-1
C=CCOc1ccc(C(Nc2ccccn2)c2ccc3cccnc3c2O)cc1 (configuration not stated),86*,55*,-1,1
COc1ccc(Nc2c(-c3ccccc3)c(=O)c2=O)cc1,60*,-2,0,1
CC(=O)Nc1ccc(NC(C)=O)c(NC2OC(CO)C(OC3OC(CO)C(O)C(O)C3O)C(O)C2O)c1 (configuration not stated),0,3,0,1
CCCCC(=O)Nc1ccc(C(=O)Nc2ccc(S(=O)(=O)NCC)cc2)cc1,4,1,0,1
O=[N+]([O-])c1cc(Cl)c2oc(-c3ccc(O)cc3)nc2c1,55*,-5,0,0
CC(=O)c1ccc(N2C(=O)/C(=C3/C(=O)N(C(C)=O)c4ccccc43)SC2=S)cc1,-5,7,0,-1
Cc1ccc(S(=O)(=O)Nc2ccc3c(c2)N(C(=O)c2cccs2)CCC3)cc1,50*,24,0,0
OCc1ccccc1-c1cnn2c(N3CCOCC3)ccnc12,94*,12,0,-4
O=C(COc1ccc([N+](=O)[O-])cc1)OCCOc1ccc([N+](=O)[O-])cc1,-2,-10,-1,0
CC(C)C(=O)Nc1ccc(-c2nc3cccnc3s2)cc1,87*,12,0,-5
COc1cc(C(=O)N/N=C/c2cccc(OC(=O)N3CCOCC3)c2)cc(OC)c1OC,58*,19,0,2
CN(C)c1ccc(Nc2nc(-c3ccc(O)cc3)cs2)cc1,-5,15,0,-1
CCCOC(=O)C1=C(C)NC2=C(C(=O)CCC2)C1c1cc(Br)c(O)c(OCC)c1 (configuration not stated),-3,13,0,0
COc1cc(Nc2cccc(C(=O)NCCc3ccc(O)cc3)n2)cc(OC)c1OC,35*,13,0,1
SMILES,TEAD-YAP inh,MITF primary,FBW7 activator,GPR151 ag
CCOc1ccc(-c2cc(C(=O)Nc3cc(=O)n(C)c(=O)n3C)c3ccccc3n2)cc1,76*,-26,0,-2
Cc1cc(C=C2C(=O)N(C)C(=O)N(C)C2=O)c(C)n1-c1ccc(Cl)c(C(=O)O)c1,-9,4,-1,0
C=CCc1ccccc1OCCN1CCCC1,8,26,0,0
CNC(=O)c1ccccc1Nc1cc(NC(=O)Cc2ccc(N)cc2)ncc1C(F)(F)F,79*,-17,1,-1
C/C(=N\NC(=O)c1nnn(-c2nonc2N)c1-c1ccccc1)c1ccccc1O,44*,22,0,-1
Cc1nc2n(CCN3CCCCC3)c3ccccc3n2c1C(=O)c1cccs1,-4,2,0,-1
COC1CCN(c2ncn(-c3ccc(Nc4nccc(-c5cc(F)cc(N(C)C)c5)n4)cc3)n2)CC1,16,5,0,1
CCc1ccc(S(=O)(=O)Nc2cccc(N3CCCS3(=O)=O)c2)cc1,33*,15,0,1
OC(COc1ccccc1)CN1CCc2nc3ncccc3cc2C1 (configuration not stated),-13,-8,0,-1
C#CCN(Cc1ccco1)C(=O)CC1(c2ccccc2C)CC(=O)N(CCOC)C1=O (configuration not stated),-51,19,0,-1
Cc1cc(C(=O)O)ccc1-c1ccc(/C=C2\SC(=O)N(C)C2=O)o1,-51,15,1,-2
O=C(Nc1ccc2oc(-c3ccc(Cl)cc3Cl)nc2c1)c1cc(Br)ccc1Cl,-10,13,1,1
O=C1c2oc3ccccc3c(=O)c2C(c2cccc(F)c2)N1c1nccs1 (configuration not stated),3,-7,0,1
CS(=O)(=O)N1CCN(Cc2ccc(Cl)cc2)CC1,41*,-4,0,0
Fc1ccccc1N=c1oc2ccccc2cc1-c1nc2ccccc2[nH]1,40*,-13,0,-10
O=[N+]([O-])c1ccc(-c2nc(-c3ccccc3Cl)no2)cc1,0,-7,0,1
COc1cccc(NS(=O)(=O)c2cc(C(=O)N3CCN(Cc4ccccc4)CC3)ccc2NCCc2ccc(OC)c(OC)c2)c1,52*,3,0,0
O=C(N/N=C/c1ccc(O)c(O)c1O)c1cccnc1,4,79*,-1,-1
CC1CCCCN1C(=O)c1ccc(S(=O)(=O)c2cccc(Cl)c2)c([N+](=O)[O-])c1 (configuration not stated),38*,3,0,0
Cc1ccc(NC(=O)c2sc3nc4c(cc3c2N)C(=O)CCC4)cc1C,65*,1,0,1
O=C1c2ccccc2-n2c1nc1ccc([N+](=O)[O-])cc1c2=O,9,16,0,0
CCOc1ccccc1CN1CCNC(=O)C1CC(=O)NC1Cc2ccccc2C1 (configuration not stated),1,-4,0,1
CC(C)(O)C(=O)/C=C/c1cccc([N+](=O)[O-])c1,48*,0,0,-1
CN(Cc1ccccc1)C(=O)Cn1cnc2scc(-c3ccccc3)c2c1=O,32*,6,0,3
CCCC(=O)NC(c1ccccc1)c1cc([N+](=O)[O-])c2cccnc2c1O (configuration not stated),2,76*,-1,1
SMILES,TEAD-YAP inh,MITF primary,FBW7 activator,GPR151 ag
OCCCNc1cc(-c2cccc(C(F)(F)F)c2)nc(-c2ccccn2)n1,33*,18,0,2
CCn1c(Sc2ccc(C=O)cc2[N+](=O)[O-])nnc1-c1ccncc1,-4,-3,0,0
COc1cc(N)c(Cl)cc1C(=O)OCC(=O)N(c1ccccc1)C(C)C,-2,-10,0,0
CCN(c1ccc(OC)cc1)c1c(-c2ccccc2)c(=O)c1=O,48*,12,0,0
CCOc1ccc2nc(SCC(=O)Nc3ccc(Cl)c(C(=O)O)c3)sc2c1,-6,23,1,-1
O=C(CSc1ccc(-c2ccccc2)nn1)Nc1nccs1,-12,-23,0,-1
O=C(O)C1Nc2c(O)cccc2C2C=CCC12 (configuration not stated),-3,108*,0,2
